Measured values reported in the supplement of paper PMC6522484.
Several values for one entry are separate records, joined by “and”; a condition that tells them apart may be missing. Equal values may be shown once. ± gives the standard deviation of the averaged measurements.

How the values were obtained:
[1] = test system: DLD1; experiment: cell viability (CellTiter-Glo) relative to plate median (fraction of plate median); higher = more viable cells; conditions: 5 µM; treatment time 24 h; reporter: 7TFP
Outline: (§1)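 Stable lentiviral TCF/Wnt firefly luciferase reporters (7TFP or TCF4/Wnt) were present in the colorectal cancer cell lines used. These cells received library compounds at a final 5 µM for 24 h, and parallel plates were read for firefly luciferase or CellTiterGlo luminescence. Each well was normalised to the plate median, and the value reported is the mean of two independent replicates.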

[2] = test system: HCT116; experiment: as above; conditions: 5 µM; treatment time 24 h; reporter: TCF4/Wnt
Outline: as §1

[3] = test system: SW480; experiment: as above; conditions: 5 µM; treatment time 24 h; reporter: 7TFP
Outline: as §1

[4] = test system: DLD1; experiment: TCF/Wnt firefly luciferase reporter signal relative to plate median (fraction of plate median); higher = higher Wnt reporter signal; conditions: 5 µM; treatment time 24 h; reporter: 7TFP
Outline: as §1

[5] = test system: SW480; experiment: as above; conditions: 5 µM; treatment time 24 h; reporter: 7TFP
Outline: as §1

Row | SMILES | cell viability [1] | cell viability [2] | cell viability [3] | TCF/Wnt firefly luciferase reporter signal [4] | TCF/Wnt firefly luciferase reporter signal [5]
1 | O=C1CN2Cc3c(ccc(Cl)c3Cl)N=C2N1 | 1.05 ± 0.081 | 1.04 | 1 ± 0.011 | 1.19 ± 0.092 | 0.98 ± 0.13
2 | CC(CCc1ccccc1)NCC(O)c1ccc(O)c(C(N)=O)c1 (stereo not given) | 1.01 ± 0.12 | 1.08 ± 0.014 | 0.943 ± 0.044 | 0.935 ± 0.012 | 0.939 ± 0.046
3 | O=c1cc(-c2cccc(O)c2)oc2ccc(O)cc12 | 1.05 ± 0.09 | 0.98 ± 0.0057 | 1 ± 0.036 | 1.19 ± 0.16 | 1.19 ± 0.14
4 | CC(=O)OCC(OC(C)=O)C(OC(C)=O)C(OC(C)=O)C(OC(C)=O)C(COC(C)=O)OC(C)=O (stereo not given) | 1.06 ± 0.071 | 1 ± 0.066 | 1.045 ± 0.0071 | 0.987 ± 0.047 | 0.96 ± 0.037
5 | OCC(O)CN1CCN(c2ccccc2)CC1 (stereo not given) | 0.979 ± 0.058 | 0.995 ± 0.035 | 0.964 ± 0.033 | 0.83 ± 0.029 | 0.9255 ± 0.005
6 | CCCC1O[C@@H]2C[C@H]3[C@@H]4CCC5=CC(=O)C=C[C@]5(C)[C@H]4[C@@H](O)C[C@]3(C)[C@]2(C(=O)CO)O1 (stereo not given in full) | 1.03 ± 0.014 | 0.938 ± 0.1 | 0.912 ± 0.015 | 1.09 ± 0.071 | 0.81 ± 0.04
7 | CC(C)=CCC1=C(O)C(=O)c2ccccc2C1=O | 1.055 ± 0.0071 | 1.07 ± 0.064 | 1.02 ± 0.028 | 1.15 ± 0.092 | 1.04 ± 0.064
8 | CO/N=C(\C(=O)N[C@@H]1C(=O)N2C(C(=O)OCOC(=O)C(C)(C)C)=C(/C=C\c3scnc3C)CS[C@H]12)c1csc(N)n1 | 1.025 ± 0.0071 | 0.985 ± 0.0042 | 0.901 ± 0.0071 | 0.809 ± 0.029 | 0.854 ± 0.14
9 | CC1(C)CC[C@]2(C(=O)O)CC[C@]3(C)C(=CC[C@@H]4[C@@]5(C)CC[C@H](O)[C@@](C)(CO)[C@@H]5CC[C@]43C)[C@@H]2C1 | 0.995 ± 0.16 | 1.025 ± 0.0071 | 1.01 ± 0.04 | 0.99 ± 0.042 | 0.975 ± 0.078
10 | CC(C)Oc1ccc2c(=O)c(-c3ccccc3)coc2c1 | 0.972 ± 0.013 | 1.05 ± 0.083 | 1.01 ± 0.021 | 1.24 ± 0.21 | 0.949 ± 0.34
11 | NC(=O)c1ccc([N+](=O)[O-])cc1Cl | 1.02 ± 0.047 | 1.1 ± 0.057 | 1 ± 0.014 | 0.894 ± 0.19 | 0.967 ± 0.075
12 | CC1(C)CC2C1CCC1(C)OC2(C)CCC1O (stereo not given) | 1.045 ± 0.0071 | 1.1 ± 0.014 | 1.06 ± 0.028 | 1.02 ± 0.036 | 0.994 ± 0.094
13 | CC(=O)OCC[N+](C)(C)C | 0.987 ± 0.15 | 0.998 ± 0.059 | 0.982 ± 0.014 | 1.01 ± 0.023 | 0.992 ± 0.012
14 | C=C1CCC2C(CC2(C)C)C(=C)CC/C1=N/O (stereo not given) | 1.03 ± 0.035 | 1.02 ± 0.11 | 1 ± 0.023 | 1.095 ± 0.0071 | 0.907 ± 0.037
15 | C=CCCCCCCCCCCCc1ccco1 | 0.98 ± 0.085 | 1 ± 0.069 | 1.01 ± 0.035 | 0.854 ± 0.0099 | 0.957 ± 0.028
16 | CCOc1ccc(C(=O)c2ccc(O)c(O)c2O)cc1 | 0.928 ± 0.13 | 0.97 ± 0.18 | 1 ± 0.052 | 0.964 ± 0.093 | 1.1 ± 0.071
17 | COc1c(Cl)ccc(Cl)c1C(=O)O | 1.01 ± 0.039 | 1.11 ± 0.16 | 0.99 ± 0.057 | 1 ± 0.15 | 0.874 ± 0.0057
18 | COc1cc(/C=C/C(=O)O)cc(OC)c1OC | 0.983 ± 0.016 | 0.961 ± 0.015 | 0.903 ± 0.056 | 0.827 ± 0.072 | 0.972 ± 0.0028
19 | C[N+](C)(C)CCOC(N)=O | 0.994 ± 0.023 | 1.15 ± 0.057 | 0.9925 ± 0.0078 | 1.13 ± 0.14 | 0.847 ± 0.064
20 | O=C1OC(c2ccc(O)cc2)(c2ccc(O)cc2)c2ccccc21 | 1.01 ± 0.12 | 1.03 ± 0.12 | 1.025 ± 0.0071 | 0.981 ± 0.069 | 1.04 ± 0.057
21 | CC(C)C[C@H]1NC(=O)[C@@H](NC(=O)c2ncccc2O)[C@@H](C)OC(=O)[C@H](c2ccccc2)N(C)C(=O)[C@H](C)NC(=O)[C@H]([C@@H](C)C(C)C)N(C)C(=O)CN(C)C(=O)[C@H]2C[C@@H](O)CN2C1=O [Viridogrisein] | 1.04 ± 0.11 | 0.954 ± 0.066 | 0.971 ± 0.11 | 1.12 ± 0.021 | 0.999 ± 0.073
22 | CC(=O)OCC(=O)[C@@]12OC(C)(C)O[C@@H]1C[C@H]1[C@@H]3C[C@H](F)C4=CC(=O)C=C[C@]4(C)[C@@]3(F)[C@@H](O)C[C@@]12C | 1.01 ± 0.023 | 1 ± 0.05 | 0.969 ± 0.044 | 1.03 ± 0.072 | 1.06 ± 0.093
23 | O=c1cc(-c2ccc(O)cc2)oc2cc(O)cc(O)c12 | 0.982 ± 0.026 | 1.07 ± 0.028 | 1.02 ± 0.014 | 1.105 ± 0.0071 | 1.03 ± 0.05
24 | CS(=O)(=O)Nc1ccc([N+](=O)[O-])cc1Oc1ccccc1 | 1.02 ± 0.021 | 0.967 ± 0.089 | 0.978 ± 0.018 | 1.01 ± 0.022 | 0.981 ± 0.028
25 | Cc1onc(-c2ccccc2)c1C(=O)N[C@@H]1C(=O)N2[C@@H]1SC(C)(C)[C@@H]2C(=O)O | 0.978 ± 0.032 | 0.891 ± 0.1 | 0.978 ± 0.0014 | 1.21 ± 0.071 | 1.11 ± 0.028
26 | CCCN(CCC)S(=O)(=O)c1ccc(C(=O)O)cc1 | 1.03 ± 0.054 | 1.1 ± 0.078 | 1.1 ± 0.078 | 1.12 ± 0.21 | 1.115 ± 0.0071
27 | Cc1cccc(C)c1OCC(C)N (stereo not given) | 0.988 ± 0.059 | 0.983 ± 0.12 | 1.06 | 1.19 ± 0.078 | 1.05 ± 0.1
28 | CN(C)CCOC(c1ccccc1)c1ccccc1 | 1.04 ± 0.028 | 1.06 ± 0.092 | 0.955 ± 0.013 | 1.2 | 1.19 ± 0.085
29 | Nc1cc(-c2ccncc2)c[nH]c1=O | 1.03 ± 0.042 | 0.99 ± 0.057 | 0.928 | 0.903 ± 0.032 | 0.94 ± 0.054
30 | OCC(O)C(O)C(O)CO (stereo not given) | 0.921 and 1.07 | 0.918 and 1.01 | 0.905 and 0.944 | 1.02 and 1.01 | 1.06 and 1.04
